The entries come from a sample that favours hits as a whole.
Shiga toxin inh: inhibitors of Shiga toxin in Vero cells; 9.2% of 290,000 active; inhibition, % at 38.7 µM; Vero cells, Shiga toxin protein synthesis inhibition reporter; AID 2315; in the data active = inhibition mostly above about 28%, no sharp cut-off; inactive = mostly below about 43%; note: 0% is about no effect
Vaccinia Venus: inhibitors of vaccinia virus (Venus reporter); Potency, µM (titrated, usually from 36.5 µM), without a hit: top-dose activity change, negative = inhibition, actives largely listed as inhibitors; Vaccinia virus Venus reporter expression, fluorescence; 0.46% of 330,000 active; calls by dose curve; tested in A549 cells; note: potency is the fitted concentration of half-maximal effect; % is set by controls: 0 for no effect and ±100 for the full control effect; nearly all actives have a fitted effect of over 30% in size
Lassa entry inh: Lassa virus entry inhibition | Lassa virus pseudotype entry inhibition, cell reporter | Potency, µM (top dose mostly 37.9 µM), for the others: at the top dose activity change, negative = inhibition, most hits filed as inhibitors | 1.2% of 300,000 active; calls by dose curve; tested in HEK293 cells; note: potency is the fitted concentration of half-maximal effect; % is set by controls: 0 for no effect and ±100 for the full control effect; nearly all actives have a fitted effect of over 50% in size
Cycloheximide cs: counter-screen hit for Shiga toxin inhibitors, cycloheximide | cell reporter, cycloheximide protein synthesis inhibition counterscreen | max response, % | 12% of 300,000 active; in the data active = max response mostly above about 13%, no sharp cut-off; inactive = mostly below about 14%; note: read at 38.3 µM for the half of the compounds with a filed dose; 0% is about no effect
Vaccinia mCherry: vaccinia inhibition (mCherry reporter). Vaccinia virus mCherry reporter infection, fluorescence. Potency, µM (doses to about 36.5 µM), for the others: at the highest dose activity change, negative = inhibition, hits mostly inhibitors. 0.63% of 310,000 active; calls by dose curve; tested in A549 cells; note: potency is the fitted concentration of half-maximal effect; % is set by controls: 0 for no effect and ±100 for the full control effect; nearly all actives have a fitted effect of over 35% in size
MARV entry inh: blocks Marburg virus binding to or entry into cells. Marburg virus pseudotyped entry inhibition, cell reporter. AID 540276. Potency, µM (doses to about 37.8 µM), for inactives: at the highest dose activity change, negative = inhibition, hits mostly inhibitors. 1.8% of 300,000 active; calls by dose curve; tested in HEK293 cells; note: potency is the fitted concentration of half-maximal effect; % is set by controls: 0 for no effect and ±100 for the full control effect
The depositor's hits bear a star; i = inactive; ? = inconclusive; nt = no result shown; + = active, no number; ! = not active in a repeat; [ ] = dose if it differs, or a comment.

SMILES	Shiga toxin inh	Vaccinia Venus	Lassa entry inh	Cycloheximide cs	Vaccinia mCherry	MARV entry inh
Nc1nnc(SCC(=O)c2ccco2)s1	17	nt	2%	-2	nt	-7%
COC(=O)c1ccccc1Nc1ccnc(Cl)n1	nt	-9%[7.34 µM]	3%	nt	i[7.34 µM]	-3%[46.1 µM]
Cc1ccc(S(=O)(=O)N2CCN(C(=O)c3ccc4ccccc4n3)CC2)c(C)c1	nt	-13%	0%	nt	i	?
COc1ccccc1N1CCN(c2ncc3c(n2)CCN(Cc2ccc(C)s2)C3)CC1	nt	?	14%[46.1 µM]	nt	-29%	nt
O=C(Nc1ccccc1)OCc1cncs1	32*	-2%	1%[46.1 µM]	22	-15%	?
O=c1cc(CSc2nnc(Nc3ccccc3F)s2)nc2sccn12	-5	?	6%	10	?	15%[46.1 µM]
CC(=O)Nc1ccc(C(=O)N/N=C(\C)CC(=O)Nc2ccc(OCc3ccccc3)cc2)cc1	-2	-21%	16%	18*	-10%	?
Cc1cc(N2CCCC2)nc2ccc(NC(=S)NCCCN3CCC(C)CC3)cc12	-4	?	?	-6	14µM*	?
CN1CCC(=O)N(C(CSc2ccc(Br)cc2)c2ccccc2)CC1 (stereo unspecified)	83*	nt	nt	33*	nt	nt
O=S(=O)(N/N=C\c1cccnc1)c1ccccc1	-28	-7%	-3%	-2	-14%	27%
Cc1ccc(-n2c(O)c(/C=N/c3ncn[nH]3)c3ccccc3c2=O)cc1	-6	0%	?	13	-25%	?
Cn1c2ccccc2c(=O)c2cc(C#CC3(O)CCCCC3)ccc21	56*	-22%	nt	27*	-5%	nt
Cc1cc(-n2c(C)cc(C(=O)COc3ccccc3[N+](=O)[O-])c2C)no1	50	-7%	9%	17	-6%	-6%[46.1 µM]
COc1ccc(Nc2nc(-c3cccc(OC)c3O)nc3ccccc23)cc1	50*	nt	nt	33*	nt	nt
O=C(Nc1cccc(C2OCCCO2)c1)c1cccs1	34	-12%	5%	9	-15%	?
O=C(/C=C/c1cccc([N+](=O)[O-])c1)OCC(=O)c1ccccc1	-3	-11%	nt	-5	-28%	nt
O=C1C(C=NCCCn2ccnc2)=C(O)c2ccccc21	nt	nt	12%	nt	nt	?
COc1ccc(-c2csc(N3C(=O)C4C5c6ccccc6C(c6ccccc65)[C@@H]4C3=O)n2)cc1 (stereo partly specified)	-6	3%	-6%	-4	-9%	24%
O=C(OCC(=O)N1CCOCC1)c1cccc(F)c1	94*	-12%	?	48*	-10%	0%[46.1 µM]
O=C(CSc1nnc(NC(=O)c2ccccc2F)s1)NC1CCCC1	65*	5%	1%[46.1 µM]	27*	-12%	10%[46.1 µM]
CCN(CC)c1ccc(/C=N/NC(=O)CNC(=O)c2ccc3c(c2)OCCO3)cc1	-10	2%	-8%	6	-19%	13%[46.1 µM]
CN(C)c1ccc(N=Nc2ccccc2Br)cc1	37*	nt	nt	38*	nt	nt
Cn1cccc1-c1nc2ccc([N+](=O)[O-])cc2[nH]1	40*	-14%	1%	33*	-9%	?
Cc1c(Nc2nc(-c3ccc(Cl)cc3)cs2)c(=O)n(-c2ccccc2)n1C	-11	-24%	4%	-3	?	?
Cc1cc(C(=O)COC(=O)/C=C/c2cccc(Br)c2)c(C)n1C	nt	-19%	1%	nt	-5%	?
SMILES	Shiga toxin inh	Vaccinia Venus	Lassa entry inh	Cycloheximide cs	Vaccinia mCherry	MARV entry inh
COc1ccc(NC(=O)NC2CCCc3ccccc32)cc1 (stereo unspecified)	19	-17%	?	16*	i	?
CCCC(=O)NC(=S)Nc1ccc(Cl)cn1	55	nt	?	30*	nt	?
CCN1C/C(=C/c2cccc([N+](=O)[O-])c2)C(=O)/C(=C/c2cccc([N+](=O)[O-])c2)C1	1	-29%	2.8µM*	-7	-13%	15µM*
CNc1ccc2oc(C[C@@H]3OC4(CC[C@@H]3C)O[C@H](C(C)C(=O)c3ccc[nH]3)[C@H](C)C[C@H]4C)nc2c1C(=O)O (stereo partly specified)	-14	nt	nt	-12	nt	nt
CS(=O)(=O)n1nc(-c2ccc(Cl)cc2)nc1N	20*	-10%	16%	20*	i	-11%[46.1 µM]
O=C(N/N=C/c1ccc(Cl)cc1Cl)c1cccc(F)c1	137*	nt	-26%	33*	nt	?
O=C(NCCc1ccccc1)c1cc(-c2ccc3c(c2)OCO3)on1	0	4%	0%	-3	-14%	17%
COC(=O)/C(=C\c1ccc(O)cc1)c1nc2ccccc2[nH]1	60*	-16%	nt	35*	-15%	nt
COCCCNC(=S)N1CCN(c2nc(-c3ccc(F)cc3)cs2)CC1	nt	nt	nt	9	nt	nt
Cc1cc(C)[n+]2[nH]c(N)c(N=Nc3ccccc3)c2n1	58*	8%[7.34 µM]	-3%	17*	i[7.34 µM]	-2%[46.1 µM]
CC1=NN(C(=O)c2ccc(Br)cc2)C(O)(C(F)(F)OC(F)(F)F)C1 (stereo unspecified)	29	?	1%	17*	?	-22%
CCOc1ccc(CCNC(=O)c2cn(-c3ccc(OC)cc3)c(=O)c3ccccc23)cc1OCC	nt	-10%	14%[46.1 µM]	nt	-16%	nt
O=[N+]([O-])c1cc(S(=O)(=O)N2CCCC2)ccc1NCCc1ccccc1	-13	-4%	19%	-5	i	8%
COc1ccc(-c2nnc(-c3ccc(N(C)C)cc3)o2)cc1	29	nt	8%	8	nt	?
O=C(NC1CCN(c2ncccn2)CC1)c1cccc(F)c1	-5	nt	nt	7	nt	nt
O=c1cnnc(N/N=C/c2ccccn2)[nH]1	-18	-20%	nt	-2	2.2µM*	nt
C/C(=N\NC(=O)c1nn(C)cc1Cl)c1ccncc1	46*	-10%	8%	31*	i	8%
COCc1cc(C)nc2sc(C(=O)Nc3cccc(OC)c3)c(N)c12	66*	nt	nt	54*	nt	nt
Cc1ccccc1CN1C(=O)C(O)(c2c[nH]c3ccccc23)c2cc(Cl)ccc21 (stereo unspecified)	nt	-13%	?	nt	-14%	8.9µM*
COc1ccc(OCCNc2cc(Cl)ccc2[N+](=O)[O-])cc1	1	-8%	4%	17*	-11%	1%
O=C(O)/C=C/C(=O)c1ccc(O)cc1	27	-13%	1%	1	-18%	9%[46.1 µM]
O=C(Nc1ccccc1Cl)c1sc2cccc(Cl)c2c1Cl	nt	-15%	24%[46.1 µM]	nt	-20%	nt
COc1ccc(NC(=O)c2cc(-c3ccc(C)o3)nc3ccccc23)cc1OC	80*	?	-6%	38*	nt	?
Cc1c(C(=O)COC(C)(C)C)[nH]c2ccccc12	25	-16%	25%	20*	nt	0%
CCOC(=O)N1CCN(C(=O)c2noc3c2COc2ccccc2-3)CC1	20	nt	nt	20*	nt	nt
NS(=O)(=O)c1ccc(NC(=O)CSc2ccccn2)cc1	-4	nt	21%	8	nt	-10%
Cc1ccnc2c(Cl)c(Cl)ccc12	nt	-25%	nt	nt	-7%	nt
COc1ccc(NC(=O)C(Cc2ccccc2)n2cccc2)c(OC)c1 (stereo unspecified)	24	-15%	nt	-2	-17%	29%[46.1 µM]

Screening results from PubChem.
